# Screens from PubChem.
# Pol eta inh: qHTS for Inhibitors of Polymerase Eta | recombinant Pol eta, fluorescent DNA replication assay | Potency, µM (series often up to 114 µM), for the others: at the highest dose activity change, negative = inhibition, hits mostly inhibitors | DNA polymerase eta (Homo sapiens), Q9Y253 | 390,000 compounds, 1.2% hits | AID 588591, 2011; further: on the % scale 0 is the no-effect control and ±100 the full control effect
#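 Fluorescent replication assay: 50 nM final substrate added after a 15 min room-temperature compound preincubation with 10 nM enzyme. Signal taken at 0 min and again at 10 min.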
# POLK inh: qHTS for Inhibitors of Polymerase Kappa | DNA polymerase kappa (Homo sapiens), Q9UBT6 | purified Pol kappa, fluorescent DNA synthesis assay, 10 min | Potency, µM (top dose mostly 107 µM), inactives show at the highest dose activity, negative = inhibition, most hits filed as inhibitors | 400,000 compounds, 0.53% hits | AID 588579, 2011; further: on the % scale 0 is the no-effect control and ±100 the full control effect
#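 Readout: fluorescence, taken kinetically at 0 and 10 min. Conditions: 10 nM Pol kappa, 15 min RT compound preincubation, 50 nM substrate final. Controls: enzyme-free buffer wells.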
# POLB inh: qHTS Assay for Inhibitors of DNA Polymerase Beta. Potency, µM (series often up to 114 µM), inactives show at the highest dose activity change, negative = inhibition, actives largely listed as inhibitors. AID 485314, 2010. 340,000 compounds, 1.3% hits. Pol beta primer extension/strand displacement, fluorescence kinetic; further: on the % scale 0 is the no-effect control and ±100 the full control effect
#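 Human Pol beta at 10 nM; strand-displacement substrate 50 nM final. Compound exposure 15 min at room temperature before start, reaction 10 min at room temperature.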
# TDP1 inh: qHTS Assay for Inhibitors of Tyrosyl-DNA Phosphodiesterase (TDP1). recombinant TDP1, AlphaScreen DNA substrate cleavage. Potency, µM (series often up to 130 µM), without a hit: top-dose activity change, negative = inhibition, usual class: inhibitors. 350,000 compounds, 0.28% hits. AID 485290, 2010; further: on the % scale 0 is the no-effect control and ±100 the full control effect; nearly all actives have a fitted effect of over 40% in size
#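 E. coli-derived human Tdp1, 1 nM final. Cpd preinc 15 min RT; substrate 15 nM final, 5 min RT; AS bead mix 10 ug/ml final, 10 min RT. Signal loss = tyrosine-FITC cleavage. No-enzyme wells = max signal.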
# POLI inh: qHTS for Inhibitors of Polymerase Iota. Pol iota fluorescent replication assay, 10 min. DNA polymerase iota (Homo sapiens), Q9UNA4. 390,000 compounds, 1% hits. Potency, µM (highest dose often 115 µM), for the others: at the top dose activity, negative = inhibition, actives largely listed as inhibitors
#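 Pol iota at 10 nM preincubated 15 min with compounds at room temperature; reaction started with fluorescent substrate, 50 nM final. Fluorescence read kinetically at 0 and 10 min; buffer-only wells as negative control.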
# FEN1 inhibitor: qHTS Assay for the Inhibitors of Human Flap endonuclease 1 (FEN1); P39748; Recombinant FEN1 flap cleavage, fluorescence, 15 min; Potency, µM (series often up to 114 µM), for inactives: at the top dose activity change, negative = inhibition, actives largely listed as inhibitors; 390,000 compounds, 0.35% hits; AID 588795, 2011; further: on the % scale 0 is the no-effect control and ±100 the full control effect; nearly all actives have a fitted effect of over 65% in size
# Target sequence (P39748 whole entry, looked up): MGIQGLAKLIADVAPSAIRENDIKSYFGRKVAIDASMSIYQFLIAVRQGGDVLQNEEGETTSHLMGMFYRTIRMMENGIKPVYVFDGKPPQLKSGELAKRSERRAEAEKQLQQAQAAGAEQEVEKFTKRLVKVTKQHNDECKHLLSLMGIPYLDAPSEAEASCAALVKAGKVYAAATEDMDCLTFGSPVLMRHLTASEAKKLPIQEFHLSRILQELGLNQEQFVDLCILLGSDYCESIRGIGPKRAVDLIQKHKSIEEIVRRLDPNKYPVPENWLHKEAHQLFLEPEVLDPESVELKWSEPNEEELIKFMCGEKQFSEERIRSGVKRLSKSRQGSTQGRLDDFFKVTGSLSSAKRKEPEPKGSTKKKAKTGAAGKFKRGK
#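 In this screen, 50 nM flap DNA substrate was added to 10 nM FEN1 pretreated with compound for 15 min at room temperature; cleavage was followed with reads at 0 and 15 min, and Hill fitting gave concentration–response parameters.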
# TbPGK inh: qHTS for inhibitors of Phosphogylcerate Kinase: Hit Validation Screen; AID 686980, 2013; TbPGK coupled GAPDH assay, Kinase-Glo luminescence; Potency, µM (highest dose often 57.5 µM), for the others: top-dose activity change, negative = inhibition, hits mostly inhibitors; shares compounds with POLK inh; 500 compounds, 79% hits; further: on the % scale 0 is the no-effect control and ±100 the full control effect; nearly all actives have a fitted effect of over 65% in size
# POLI cherry-pick: qHTS for Inhibitors of Polymerase Iota: Confirmatory Assay for Cherry-picked Compounds. 1,500 compounds, 77% hits. AID 720496, 2013. Pol iota primer extension, TAMRA/BHQ fluorescence. shares compounds with POLK inh. Potency, µM, hits mostly inhibitors
# An asterisk follows results filed as active; ? = inconclusive; . = not tested or not shown; [ ] = dose if it differs, or a comment. Hits are enriched below; roughly 2.4% of the tested compounds scored in any of these assays. The call rests on the fitted dose curve; in most records, active means well fitted curve in the direction sought with a large enough effect; inconclusive means small, poorly fitted or top-dose-only effect, or another doubt; inactive means no such curve, though single readings can be large; an effect the other way counts as inactive or inconclusive. Potency means the concentration at half of the fitted maximal effect.
SMILES,Pol eta inh,POLK inh,POLB inh,TDP1 inh,POLI inh,FEN1 inhibitor,TbPGK inh,POLI cherry-pick
c1ccc(C2=NNC(=NC3CC3)SC2)cc1,-1%,-9%[60.1 µM],11%,0%,?,-2%,16µM*,.
COc1ccc(-c2cc(C)no2)cc1S(=O)(=O)Nc1c(C)cc(C)cc1C,10%,-7%,-1%,3%,-19%,7%,.,.
Cc1cnc(NC(=O)c2c(-c3ccccc3)noc2C)s1,-1%,-11%,10%,.,1%,-15%,.,.
O=C(O)Cc1nn(Cc2ccc(Br)cc2F)c(=O)c2ccccc12,.,2%[19.4 µM],.,14%[56.1 µM],.,.,.,.
Cc1ccc(OCC(=O)N(C)CC(=O)NCc2ccco2)c(Br)c1,14µM*,79µM*,.,32µM*,?,5%,21µM*,.
O=C(Oc1cc(=O)oc2c1c(=O)n1c3c(cccc23)CC1)c1ccc(F)cc1,-15%,1%,?,7%,?,-10%,.,11*
CN(Cc1ccsc1)C(=O)CCc1nnc(CCCc2ccccc2)o1,-7%,-10%,-10%,5%,7%,-7%,.,.
c1cc2nc(C34CC5CC(CC(C5)C3)C4)[nH]c2cn1,-16%,-13%,-29%,3%,23%,-8%,.,.
Cn1c2ccccc2c(=O)c2ccc(C#Cc3ccccn3)cc21,28µM*,-19%,25µM*,.,32µM*,5%,.,?
COc1ccc([N+](=O)[O-])cc1NC(=O)CS(=O)(=O)c1ccc(C)cc1,-6%,-9%,2%,5%,-8%,17%,.,.
O=C(CSc1cn(CC(=O)N2CCCC2)c2ccccc12)Nc1cc(C(F)(F)F)ccc1Cl,-6%,-19%,?,3%,-3%,-14%,.,.
COc1ccc(-c2ccc3oc(-c4ccc(OC)cc4)c(C#CCCO)c3c2)cc1,45µM*,8%,.,.,35µM*,13%,.,38*
Cc1c(CNC2CCC(C)CC2)c(C(=O)O)c(C)n1Cc1ccccc1F (stereo not given),-18%,-8%,1%,8%,18%,-1%,.,.
c1ccc(-c2noc(-c3ccc4c(c3)OCO4)n2)nc1,-5%,-4%,?,-3%,6%,-2%,5.8µM*,.
CC1(OC(=O)CCc2ccccc2)C(=O)C=C2C=C(c3ccc(C#N)cc3)OC=C2C1=O (stereo not given),.,.,.,2%,.,.,.,.
C=CCN1C(=O)C(=O)N(CC(=O)c2ccc3c(c2)CCCC3)C1=O,-4%,7%,.,0%,38%,7%,.,.
CC(C)(C)N1C(=O)c2ccc(C(=O)O)cc2C1=O,-7%,-11%,1%,5%,-7%,-10%,.,.
NC(=O)c1ccc(NC(=O)COC(=O)c2ccc(Cl)nc2)cc1,-1%,-13%,.,.,-10%,-9%,.,.
O=C(O)CC/C(=C\c1ccc(N2CCCC2)c([N+](=O)[O-])c1)c1nc2ccccc2s1,56µM*,?,-8%,.,?,?,.,75*
COc1ccc(Cn2c(-c3ccccc3)nc3c(c(=O)c4ccccc4n3C)c2=O)cc1,?,-1%,-1%,-3%,5%,6%,.,42*
NNc1ccc([N+](=O)[O-])c2[nH][nH]c(=O)c12,2µM*,.,.,.,.,.,2.6µM*,.
O=C(O)c1ccc(-c2ccc(/C=C3\NC(=O)N(Cc4ccc(Cl)cc4)C3=O)o2)cc1Cl,1.3µM*,4.5µM*,4.5µM*,?,1.4µM*,28µM*,5.8µM*,.
CC(=O)c1sc2nc(CSc3nncn3C)[nH]c(=O)c2c1C,-7%,-19%,-27%,-1%,?,-6%,.,.
O=C(CCc1ccc(S(=O)(=O)N2CCOCC2)cc1)N/N=C/c1ccc(O)c(O)c1O,?,8.9µM*,13µM*,-8%,2.8µM*,?,.,?
Cc1[nH][nH]c(=O)c1C(c1ccc(Br)cc1)c1c(C)[nH][nH]c1=O,-5%,-4%,-24%,4%,?,5%,.,.
SMILES,Pol eta inh,POLK inh,POLB inh,TDP1 inh,POLI inh,FEN1 inhibitor,TbPGK inh,POLI cherry-pick
COc1ccc2[nH]cc(CCNc3ccnc(-c4ccc5c(c4)OCO5)n3)c2c1,.,-2%[60.1 µM],.,.,.,.,.,.
O=C1CCc2cc(S(=O)(=O)Nc3ccc4c(c3)CCC4)ccc2N1,.,.,.,-1%,.,.,.,.
CCOC(=O)c1c(NC(C)=O)sc2c(OCCN(CC)CC)c(Br)ccc12,-1%,-2%,-15%,-1%,4%,?,.,.
COc1ccc(NC(=O)/C(C#N)=C/c2ccc(Br)o2)cc1,?,79µM*,10µM*,?,22µM*,-17%,.,?
CN(C)c1ccc(C=O)c(Cl)c1,.,-10%,.,.,8%,-16%,.,.
COc1ccc(C2=CC3=C(Br)C(=O)C(C)(OC(=O)C4CCCC4)C(=O)C3=CO2)cc1 (stereo not given),45µM*,79µM*,35µM*,2%,40µM*,?,9.2µM*,.
O=C(Cn1cc(CN(Cc2ccccc2)Cc2ccccc2)nn1)Nc1cc(C(F)(F)F)ccc1Cl,.,.,.,1%,.,.,.,.
Cc1onc(-c2ccccc2)c1C(=O)NNC(=S)NC(=O)c1ccc2c(c1)OCO2,-19%,-4%,30%,12%,44%,3%,.,.
O=C(c1ccccc1)c1ccc(O)c(O)c1O,8.9µM*,22µM*,.,.,28µM*,?,5.8µM*,.
c1ccc(-c2noc(-c3ccncc3)n2)nc1,-12%,4%,28%,-2%,29%,-2%,18µM*,.
COc1ccc(CNc2ccc3cn[nH]c3c2)c(OC)c1OC,-8%,1%,0%,7%,54%,5%,.,.
O=C1C2C3C=CC(CC3)C2C(=O)N1c1nccs1 (stereo not given),?,18µM*,22µM*,10µM*,16µM*,-23%,.,75*
COc1ccc(N=C2SC(C(N)=O)CC(=O)N2Cc2ccc3c(c2)OCO3)cc1 (stereo not given),28µM*,89µM*,?,-3%,40µM*,2%,-21%,.
Cc1cccc(NC(=O)CSc2nc(C3CC3)nc3ccccc23)c1,40µM*,-6%,22µM*,-6%,22µM*,5%,.,67*
